PubChem BioAssay (NCATS)
Inconclusive results are not listed. A call without a number means that no potency is given here. A number with no mark means an inactive call. Activity calls are given as the source filed them. Calls follow the shape of the dose curve; as a rule, active = well fitted inhibition curve with a large enough effect; inconclusive = small, poorly fitted or top-dose-only effect; inactive = flat fitted curve, though single readings scatter.

Assay: BET inhibitor-based combinations targeting novel dependencies in MECOM-rearranged (r) AML: AML-194 cell line (AID 2202237; also: nearly all actives have a fitted effect of over 40% in size)
Conditions: AML-194 (MECOM-r AML) viability, CellTiter-Glo, 48 h; series mostly up to 46 µM
Excerpt: Ecotropic viral insertion site 1 (EVI1) is located on chromosome 3q26.2 as part of the MECOM (MDS and EVI1 complex) locus. Under normal hematopoiesis, EVI1 is a regulator of hematopoietic stem cell maintenance and self-renewal and EVI1 levels decrease as the cells differentiate. In approximately 5-10% of de novo acute myeloid leukemia (AML) EVI1 is aberrantly expressed, including Chromosomal inv(3)(q21;q26.2) or t(3;3)(q21;q26.2) alterations (MECOM-r) that account for about 50% of AML with EVI1 overexpression 31. AMLs with high levels of EVI1 have a poor prognosis and an overall survival time averaging between 10-14 months. EVI1 overexpression confers resistance in leukemia cells, highlighting the need to develop new targeted therapies for EVI1 overexpressing AMLs.
Here, we performed an unbiased chemical drug screening by evaluating the single agent activity of a collection of 2,480 oncology-focused, approved and investigational drugs (NCATS Mechanism Interrogation Plates, MIPE v5.0) against a panel of seven AML cell lines. These included four MECOM-r cell-lines (AML-191, AML-194, UCSD-AML1 and HNT-34) and three non-MECOM-r AMLs (MV4-11, OCI-AML3 and SET-2). Exploiting the mechanistic redundancy built in the library, we identified target-level sensitivities in MECOM-r AML cells and relative activity as compared to other AML subtypes.
A collection of 2480 mechanistically annotated dugs (MIPE v5.0) was used to screen four 3q26.2 rearranged AML cell lines and three non-3q26.2 rearranged AML cell lines. This library purposely exploits redundancy by including multiple inhibitors of key onco-targets, while simultaneously encompassing mechanistic diversity, targeting more than 800 distinct mechanisms of action. Briefly, cells were seeded in 5 uL of growth media using a Multidrop Combi dispenser into 1536 well white polystyrene tissue culture treated plates (Corning) at a density of 500cells/well. For each cell-line, for each of the 2480 drugs in MIPE v5.0 library, an 11-point dose curve was generated via a 1536 pin-tool. Plates were incubated for 48 hr at standard incubator conditions, covered by a stainless steel gasketed lid to prevent evaporation. Cell viability was determined by luminescence based, Cell Titer Glo assay (Promega). In detail, 3 uL of Cell Titer Glo were added to each well and plates were incubated at room temperature for 15 min with a stainless-steel lid in place. Luminescence readings were taken using a Viewlux (PerkinElmer) with a 2 s exposure time per plate. Compound dose-response curves were normalized to DMSO and empty well controls on each plate. Quantitative drug activity data from dose-response curves was determined utilizing area Under the Curve (AUC) and Z-transformed AUC (Z-AUC, a mean-centering transformation applied to each individual cell-line screened).
Potency is read from the fitted curve at half-maximal effect.

| Structure (SMILES) | Potency | viability (% of control) |
| --- | --- | --- |
| O=C(O)CCCc1c[nH]c2ccccc12 | inactive |  |
| COc1cccc2nc(-c3cccs3)nc(NN3C(=O)C=C(C)C3=O)c12 | 263 nM (active) |  |
| CC1(C)NC(=O)N(c2ccc([N+](=O)[O-])c(C(F)(F)F)c2)C1=O | inactive |  |
| CCN(c1cc(-c2ccc(CN3CCOCC3)cc2)cc(C(=O)NCc2c(C)cc(C)[nH]c2=O)c1C)C1CCOCC1 | inactive |  |
| CC(C(=O)O)c1ccc2c(c1)CC(=O)c1ccccc1S2 (stereo not given) | inactive |  |
| CC(C)NC(=O)N1CC[C@H](N=C2Nc3cc(F)ccc3N(CC(F)F)c3ccc(Cl)cc32)C1 |  | 93.8% [at 8.46 µM] |
| C=C1C(=O)OC(CCCCCCCC)C1C(=O)O (stereo not given) | inactive |  |
| CN1C(=O)C(Cc2c[nH]c3ccccc23)NC1=S (stereo not given) | inactive |  |
| COc1cc(OC2CCN(C)CC2)ccc1Nc1ncc2c(n1)n(C1CCCC1)c(=O)n2C | 16600 nM (active) |  |
| CN1CCN(c2cc(C(=O)Nc3ccc4c(c3)-c3c(c(C(N)=O)nn3-c3ccc(F)cc3)CC4)c(Cl)cn2)CC1 | 8330 nM (active) |  |
| CNC(=O)c1nn(C)c2c1C(C)(C)Cc1cnc(Nc3ccc(N4CCN(C)CC4)cc3)nc1-2 | 1320 nM (active) |  |
| CC(C)n1nc(-c2cc3cc(O)ccc3[nH]2)c2c(N)ncnc21 | 417 nM (active) |  |
| Cc1ccc(NC(=O)c2cccc(N(C)C)c2)cc1NC(=O)c1ccc(O)cc1 | inactive |  |
| CC(COc1ccccc1)N(CCCl)Cc1ccccc1 (stereo not given) | inactive |  |
| CC1(C)Cc2c(-c3ccccc3)c(-c3ccc(Cl)cc3)c(CC(=O)O)n2C1 | inactive |  |
| Cn1c(=O)c2c(ncn2CC(O)CO)n(C)c1=O (stereo not given) | inactive |  |
| Cc1sc2c(c1C)C(c1ccc(Cl)cc1)=N[C@@H](CC(=O)Nc1ccc(OCCOCCOCCOCCNc3cccc4c3C(=O)N(C3CCC(=O)NC3=O)C4=O)cc1)c1nnc(C)n1-2 (stereo not given in full) | 52.5 nM (active) |  |
| CNC(=O)c1c(-c2ccc(F)cc2)oc2cc(N(CCO)S(C)(=O)=O)c(C3CC3)cc12 | inactive |  |
| CCCn1c(=O)c2[nH]c(C34CC5CC3C[C@@H](C5)C4)nc2n(CCC)c1=O | inactive |  |
| COc1ccc(CC2SC(=O)NC2=O)cc1C(=O)NCc1ccc(C(F)(F)F)cc1 (stereo not given) | inactive |  |

| Structure (SMILES) | Potency | viability (% of control) |
| --- | --- | --- |
| c1ccc(CNc2nc(NCc3ccccc3)c3ccccc3n2)cc1 | 9340 nM (active) |  |
| CC(C)Cn1cnc2c(N)nc3ccccc3c21 | inactive |  |
| O=c1[nH]c(=O)n([C@H]2C[C@H](O)[C@@H](CO)O2)cc1I | 16600 nM (active) |  |
| c1ccc([C@H]2CN3CCSC3=N2)cc1 | inactive |  |
| C#CCN[C@@H]1CCc2ccccc21 | inactive |  |
| NC(=O)c1ncn([C@@H]2O[C@H](CO)[C@@H](O)[C@H]2O)c1O | inactive |  |
| COc1cc2c(cc1OC)CN(CCc1ccc(NC(=O)c3cccc4c(=O)c5cccc(OC)c5[nH]c34)cc1)CC2 | inactive |  |
| C[C@@H]1O[C@@H](O[C@@H]2\C=C/C=C\C=C/C=C\C[C@H](C)OC(=O)/C=C\[C@H]3O[C@@H]3C[C@H](O)C[C@]3(O)C[C@@H](O)[C@@H](C(=O)O)[C@H](C2)O3)[C@H](O)[C@H](N)[C@@H]1O | inactive |  |
| Oc1ccc(-c2ccc(-c3cc(Nc4cccc(CNC5CC5)c4)n[nH]3)cc2)c(O)c1 | 3720 nM (active) |  |
| CN1C(=O)c2sccc2N(C)c2nc(Nc3ccc(S(N)(=O)=O)cc3)ncc21 | 2350 nM (active) |  |
| CCCCCCCCCCCCc1ccc(S(=O)(=O)Nc2nncs2)cc1 | inactive |  |
| NC(=O)c1ccc(-c2nc(-c3ccc4c(c3)OCO4)c(-c3ccccn3)[nH]2)cc1 | inactive |  |
| CN[C@@H](C)[C@H]1[C@H](O)C[C@@]2(C)[C@@H]3CC[C@H]4C(C)(C)[C@@H](NC)CC[C@@]45C[C@@]35CC[C@]12C |  | 117% [at 8.46 µM] |
| O=c1ccn([C@@H]2O[C@H](CO)[C@H](O)[C@@H]2F)c(=O)[nH]1 | inactive |  |
| CN(C)C1CCN(C(=O)c2ccc(NC(=O)Nc3ccc(-c4nc(N5CCOCC5)nc(N5CCOCC5)n4)cc3)cc2)CC1 | 1480 nM (active) |  |
| O=C1CCc2cc(OCCCCc3nnnn3C3CCCCC3)ccc2N1 | inactive |  |
| Cc1cccc(Nc2nc(-c3ccncc3)cs2)c1 | inactive |  |
| CC(=O)OCC(=O)[C@@]1(O)CC[C@H]2[C@@H]3CCC4=CC(=O)CC[C@]4(C)[C@H]3C(=O)C[C@@]21C | inactive |  |
| CCCN[C@H]1CCc2nc(N)sc2C1 | inactive |  |
| CC1(C)[C@@H](O)CC[C@]2(C)[C@H]3C(=O)C=C4[C@@H]5C[C@@](C)(C(=O)O)CC[C@]5(C)CC[C@@]4(C)[C@]3(C)CC[C@@H]12 | inactive |  |
